Our source for the inhibition values is PubChem BioAssay.

The inhibition is the relative decrease from the control value, in per cent.

Activity calls are given as the source filed them. No rule for the calls is given here. Where a SMILES comes first, the peptide text is derived from it. The star is where a group is joined. Boc = CC(C)(C)OC(=O)*

The target of this assay is Pantothenate synthetase (Mycobacterium tuberculosis (strain ATCC 25618 / H37Rv)) (UniProt P9WIL5). Kind of assay: Recombinant Mtb pantothenate synthetase (PanC) inhibitors, coupled enzyme, confirmatory (AID 375).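 Also: 0% = full reaction with vehicle and 100% = no enzyme background.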 The settings on record: coupled enzyme assay; at 10 µM, stronger effect = higher value.
Chain of Pantothenate synthetase (Mycobacterium tuberculosis (strain ATCC 25618 / H37Rv)) (P9WIL5 whole entry, looked up): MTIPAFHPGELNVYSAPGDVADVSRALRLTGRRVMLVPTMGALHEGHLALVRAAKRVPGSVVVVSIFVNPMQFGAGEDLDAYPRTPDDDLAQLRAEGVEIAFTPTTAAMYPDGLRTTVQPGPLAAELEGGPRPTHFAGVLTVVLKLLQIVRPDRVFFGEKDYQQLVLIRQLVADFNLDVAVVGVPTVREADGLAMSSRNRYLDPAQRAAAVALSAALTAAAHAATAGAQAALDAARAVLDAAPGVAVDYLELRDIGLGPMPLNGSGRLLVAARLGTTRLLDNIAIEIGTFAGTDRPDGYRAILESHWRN
For the compound `COC(=O)c1cnc2c(C(F)(F)F)cccc2c1OC`, the inhibition was 2% (inactive).

As to `CC(C)(C)OC(=O)N1CCCC1C(=O)N1CCCC1C(=O)N1CCCC1C(=O)O` (stereo not drawn) (Boc-Pro-Pro-Pro-OH; configuration not given here), the inhibition is 3% (inactive).

For `Cc1ccc(S(=O)(=O)c2nc(-c3ccco3)oc2SCC(=O)NCC2CCCO2)cc1` (stereo not given), the inhibition is 0% (inactive).

Turning to `COc1cccc(C2C(C(N)=O)=C(C)Nc3nc(-c4ccccc4Cl)nn32)c1` (stereo not given), the inhibition is 0% (inactive).

Consider `Cc1ccc(-c2nn(C)c(=O)c3ccccc23)cc1S(=O)(=O)NCCN1CCOCC1`, for which the inhibition was 2% (inactive).

For the compound `COc1ccc(Br)cc1C(=O)Nc1nnn(C)n1`, the inhibition was 0% (inactive).

Regarding `O=C(NC1CC1)C1CCN(c2ccc(S(=O)(=O)N3CCOCC3)cc2)CC1`, the inhibition was 0% (inactive).

Regarding `CC1(C)CC(=O)C2=C(C1)N(Cc1ccco1)C(=O)C2(NC(=O)C1CCCCC1)C(F)(F)F` (stereo not given), the inhibition is 4% (inactive).

As for `CSCCC(NC(=O)CCN1C(=O)c2ccccc2C1=O)C(=O)O` (stereo not given), the inhibition is 0% (inactive).

Consider `CCc1n[nH]c2c1C(=O)CC(C)(C)C2`, for which the inhibition is 2% (inactive).

With `CC(C)[N+](C)(CCOC(=O)C1c2ccccc2Oc2ccccc21)C(C)C`, the inhibition was 0% (inactive).

For `CC(C)(O)C#Cc1ccc(C(=O)N2CCN(C(=O)c3ccco3)CC2)cc1`, the inhibition is 0% (inactive).

`Oc1ccccc1C1=Nc2nc3ccccc3n2C(c2ccccc2)C1` (stereo not given): the inhibition was 0% (inactive).

Consider `CC(=O)N1C(=O)C2(C(C#N)=C(N)Oc3cc(C)oc(=O)c32)c2ccccc21` (stereo not given), for which the inhibition was 0% (inactive).

On to `CCCn1cc(SCC(=O)NCc2ccco2)c2ccccc21`, for which the inhibition is 3% (inactive).

In the case of `O=C(Nc1ccc2c(c1)OCO2)OCc1ccccc1`, the inhibition is 0% (inactive).

`Cc1ccc(-c2cc(C(F)F)n3ncc(C(=O)N4CCN(c5ccccn5)CC4)c3n2)cc1`: the inhibition is 6% (inactive).

`O=C(CN1C(=O)c2ccccc2C1=O)Nc1ccccc1C(=O)N1CCCC1`: the inhibition was 1% (inactive).

Regarding `Cc1cc(OCC(=O)NCCO)cc(C)c1Cl`, the inhibition is 3% (inactive).

As for `O=C(CC1CCCCC1)NCc1ccccn1`, the inhibition is 0% (inactive).

In the case of `COc1ccc2oc(C)c(C(=O)Cn3ccnc3)c2c1`, the inhibition is 0% (inactive).

For the compound `CCOc1cc(C(=O)NCc2nnc(SCC(=O)OC)n2C)cc(OCC)c1OCC`, the inhibition is 2% (inactive).

On to `O=C(CNC(=O)c1ccccc1C(=O)O)c1ccccc1`, for which the inhibition is 0% (inactive).

Take `COC(=O)/C=c1\sc2ncnn2c1=O`: the inhibition is 0% (inactive).

As to `CC(C)Cn1c(N)c(C(=O)NCc2cccs2)c2nc3ccccc3nc21`, the inhibition is 1% (inactive).

Turning to `CC(C)Cn1cc(C(=O)NCC2CCCO2)c2c3ccccc3n(C)c2c1=O` (stereo not given), the inhibition was 4% (inactive).

In the case of `COc1ccc2c(C)nc(Nc3nc(C)cc(C)n3)nc2c1`, the inhibition is 6% (inactive).

For the compound `C=CCSc1nc2c(c(=O)[nH]c(=O)n2C)n1C(C)C`, the inhibition was 0% (inactive).

Regarding `CCOC(=O)c1[nH]c(C)c(C(=O)Nc2cc(OC)ccc2OC)c1C`, the inhibition is 0% (inactive).

`CCOC(=O)C1=C(C)Nc2ncnn2C1c1ccccc1F` (stereo not given): the inhibition was 6% (inactive).

Regarding `O=S(=O)(c1ccc(S(=O)(=O)N2CCN3CCCC3C2)cc1)N1CCCC1` (stereo not given), the inhibition is 0% (inactive).

As to `CCCCN(CC)CCNC(=O)c1cc2c(C)nc3ccccc3c2o1`, the inhibition was 10% (inactive).

On to `Cc1cc(NC(=O)CSc2nc3ccccc3n2CC(=O)N2CCCCC2)no1`, for which the inhibition was 0% (inactive).

For the compound `O=C(c1cc2cc(Cl)cc(Cl)c2oc1=O)N1CCOCC1`, the inhibition is 0% (inactive).

As for `Cc1ccc2c(c1)CCCN2C(=O)c1ccc2c(c1)OCO2`, the inhibition is 0% (inactive).

Take `O=C(/C=C/c1ccccc1)c1ccccc1`: the inhibition was 0% (inactive).

In the case of `CCCC(=O)n1nc(-c2ccc(OC)cc2)nc1N`, the inhibition was 2% (inactive).

In the case of `N#Cc1c(NC(NC(=O)c2ccco2)C(=O)c2ccccc2)sc2c1CCCC2` (stereo not given), the inhibition was 2% (inactive).

As to `COc1ccc(C2CC(=O)c3cnc(NC(=O)c4ccccc4OC)nc3C2)c(OC)c1` (stereo not given), the inhibition is 8% (inactive).

For the compound `Cc1nc(NC(=O)C2CC3CCCC(C2)C3=O)sc1C` (stereo not given), the inhibition was 0% (inactive).
